Data on eleven compounds can be found in PubChem BioAssay (Tox21).

Records with an inconclusive call do not appear. Activity calls are given as the source filed them. Unless noted, calls follow the shape of the dose curve; as a rule, active = well fitted curve in the direction sought with a large enough effect in the repeat runs; inconclusive = weak or mixed curves; inactive = no such curve, though single readings can be large; an effect the other way counts as inactive or inconclusive.

Assay [1] can be described thus: qHTS assay for small molecules that induce genotoxicity in human embryonic kidney cells expressing luciferase-tagged ATAD5 (AID 651632). Also: nearly all actives have a fitted effect of over 15% in size. The settings on record: HEK293T ATAD5-luciferase induction, 16 h; series mostly up to 83.3 µM. Put shortly:
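Reporter cells (HEK293T) express luciferase-tagged ATAD5, a protein that accumulates after DNA damage. Treat 16 hr at 37C/5% CO2, add Amplite, wait 30 min at RT, and read luminescence.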
(qHTS replaces the single test concentration by a dilution series.)

Assay [2] can be described thus: qHTS assay for small molecules that induce genotoxicity in human embryonic kidney cells expressing luciferase-tagged ATAD5 - cell viability (AID 651634; calls by dose curve; also: nearly all actives have a fitted effect of over 25% in size; also: potency is read from the fitted curve at half-maximal effect). As to conditions: HEK293T ATAD5-luc cells viability, CellTiter-Fluor, 15.5 h; series mostly up to 83.3 µM. In outline:
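Seeding of 2,000 HEK293T ATAD5-luciferase cells per well preceded pin-tool compound transfer. Plates sat 15.5 hr at 37C under 5% CO2, then fluorescence was read after 30 min with CellTiter-Fluor.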

The nature of assay [3]: qHTS assay for small molecule disruptors of the mitochondrial membrane potential - cell viability (AID 720634; calls by dose curve; also: nearly all actives have a fitted effect of over 20% in size; also: potency is read from the fitted curve at half-maximal effect). The settings on record: HepG2 viability, ATP luminescence (CellTiter-Glo), 1 h; series mostly up to 83.2 µM. Put shortly:
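Measuring cytotoxicity alongside mitochondrial potential, the screen quantified ATP by luminescence in HepG2 cells after 1 hr compound incubation and a 30 min room-temperature CellTiter-Glo step.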

Assay [4] is described as follows: qHTS assay for small molecule disruptors of the mitochondrial membrane potential (AID 720635). Also: potency is read from the fitted curve at half-maximal effect. As to conditions: HepG2 mitochondrial membrane potential, Mito-MPS dye ratio; series mostly up to 83.2 µM. Put shortly: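 HepG2 cells (2,000/well) attached overnight at 37C, then took compound for 1 hr at 37C, 5% CO2. Mito-MPS dye was added for 30 min; fluorescence was read at 490/535 nm (monomers) and 540/590 nm (aggregates).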

The nature of assay [5]: qHTS assay to test for compound auto fluorescence at 590 nm (red) in HepG2 cells (AID 720674). The settings on record: HepG2 autofluorescence, red 540/590 nm, 1 h; series mostly up to 91.3 µM. In outline: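 Intrinsic compound fluorescence in the red window (Ex/Em 540/590 nm) is measured in attached HepG2 cells exposed for 1 hr, DMSO vehicle as baseline, benchmarked to Rose Bengal sodium.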

Assay [6] in a line: qHTS assay to test for compound auto fluorescence at 535 nm (green) in HepG2 cells (AID 720675). As to conditions: green autofluorescence 485/535 nm, 1 h; series mostly up to 91.3 µM.
The nature of assay [7]: qHTS assay to test for compound auto fluorescence at 590 nm (red) in HEK293 cells (AID 720679). The settings on record: red autofluorescence 540/590 nm; series mostly up to 91.3 µM. Put shortly: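 Each well held 2,000 HEK293 cells in medium containing 10% dialyzed FBS. Following 4-5 hr attachment at 37C, 23 nL test compound or DMSO was added; plates sat overnight, and red fluorescence (540/590nm) was recorded.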

Assay [8] is described as follows: qHTS assay to test for compound auto fluorescence at 535 nm (green) in HEK293 cells (AID 720680). As to conditions: green autofluorescence 485/535 nm; series mostly up to 91.3 µM.
Assay [9] is described as follows: qHTS assay to test for compound auto fluorescence at 460 nm (blue) in HEK293 cell free culture (AID 720681). As to conditions: cell-free medium, autofluorescence 405/460 nm (blue); series mostly up to 91.3 µM. In outline:
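Test compounds were pinned into cell-free culture medium (DMEM with 10% FBS) and fluorescence was read directly at Ex/Em 405/460 nm. Signals were expressed as fluorescence equivalents of triamterene, with DMSO vehicle as control.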

The nature of assay [10]: qHTS assay to test for compound auto fluorescence at 535 nm (green) in HEK293 cell free culture (AID 720682). As to conditions: cell-free medium, green autofluorescence 485/535 nm, hits give high values; series mostly up to 91.3 µM. Put shortly: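 Using fluorescein as calibrant, autofluorescence was quantified at 485/535 nm in cell-free DMEM containing 10% FBS after pintool addition of compound or vehicle.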

The nature of assay [11]: qHTS assay to test for compound auto fluorescence at 590 nm (red) in HEK293 cell free culture (AID 720683). The settings on record: cell-free medium autofluorescence, Ex540/Em590 red; series mostly up to 91.3 µM. In outline:
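Tox21 10K library compounds were pinned into cell-free DMEM with 10% FBS and fluorescence was read at excitation 540 nm. Activity is expressed as Rose Bengal sodium equivalency.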

The nature of assay [12]: qHTS assay to test for compound auto fluorescence at 590 nm (red) in HepG2 cell free culture (AID 720684). The settings on record: cell-free medium autofluorescence, red 540/590 nm; series mostly up to 91.3 µM. Put shortly: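 Red fluorescence (540 nm excitation, 590 nm emission) was measured after compound transfer into cell-free MEM supplemented with 10% FBS. Values are equivalencies against Rose Bengal sodium.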

A short description of assay [13]: qHTS assay to test for compound auto fluorescence at 460 nm (blue) in HepG2 cell free culture (AID 720685). The settings on record: Cell-free culture medium, blue autofluorescence 405/460 nm; series mostly up to 91.3 µM. In outline:
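Compound (23 nL) or DMSO pinned into cell-free MEM with 10% FBS; blue fluorescence read at 405/460 nm excitation/emission, expressed as auto-fluorescence equivalency to triamterene.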

Assay [14] is described as follows: qHTS assay to test for compound auto fluorescence at 535 nm (green) in HepG2 cell free culture (AID 720686). The settings on record: Cell-free medium, green autofluorescence 485/535 nm; series mostly up to 91.3 µM.
Assay [15] in a line: qHTS assay to test for compound auto fluorescence at 460 nm (blue) in HepG2 cells (AID 720687). The settings on record: autofluorescence 405/460 nm, 1 h; series mostly up to 91.3 µM. In outline:
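Cells (2,000/well in MEM with 10% FBS) attached overnight at 37 C, then were exposed to compound or DMSO for 1 hr at 37 C, 5% CO2. Fluorescence read at Ex/Em 405/460 nm, expressed as triamterene-equivalent signal.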

Assay [16] deals with Glucocorticoid receptor (Homo sapiens) (UniProt P04150). As to the kind of experiment: qHTS assay to identify small molecule agonists of the glucocorticoid receptor (GR) signaling pathway (AID 720691; active = well fitted activation curve with a large enough effect in the signal ratio in the repeat runs, not every such curve was filed as active; the % refers to the signal ratio). As to conditions: GR-bla HeLa, beta-lactamase reporter ratio, 18 h; series mostly up to 62.4 µM. Put shortly: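 Reporter read-out: fluorescence intensity following 2 h room-temperature LiveBLAzer B/G FRET substrate loading. Prior step: GR-bla HeLa cells held 4 h, then treated 18 h at 37 C.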
Glucocorticoid receptor (Homo sapiens), sequence (P04150 whole entry, looked up): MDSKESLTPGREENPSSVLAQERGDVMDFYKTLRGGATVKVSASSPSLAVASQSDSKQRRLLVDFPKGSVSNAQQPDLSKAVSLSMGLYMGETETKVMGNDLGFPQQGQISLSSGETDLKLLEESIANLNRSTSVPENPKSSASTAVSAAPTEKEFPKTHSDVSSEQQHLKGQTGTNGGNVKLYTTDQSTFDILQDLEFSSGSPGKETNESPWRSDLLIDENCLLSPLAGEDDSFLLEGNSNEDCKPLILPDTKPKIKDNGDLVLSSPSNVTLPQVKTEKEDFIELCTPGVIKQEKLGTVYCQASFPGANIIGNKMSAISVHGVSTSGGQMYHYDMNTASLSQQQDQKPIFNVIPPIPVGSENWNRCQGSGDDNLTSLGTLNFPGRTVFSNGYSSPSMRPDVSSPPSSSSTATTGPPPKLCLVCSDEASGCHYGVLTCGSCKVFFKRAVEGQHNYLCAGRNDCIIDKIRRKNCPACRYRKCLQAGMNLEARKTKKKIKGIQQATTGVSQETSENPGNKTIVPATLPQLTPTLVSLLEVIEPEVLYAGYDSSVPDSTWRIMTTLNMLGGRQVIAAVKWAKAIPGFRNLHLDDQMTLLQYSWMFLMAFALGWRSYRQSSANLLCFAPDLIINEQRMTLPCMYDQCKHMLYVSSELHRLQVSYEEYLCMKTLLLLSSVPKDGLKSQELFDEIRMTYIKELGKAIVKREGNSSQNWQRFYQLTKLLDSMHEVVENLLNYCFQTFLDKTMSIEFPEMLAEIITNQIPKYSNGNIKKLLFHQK

A short description of assay [17]: qHTS assay for small molecule agonists of the p53 signaling pathway - cell viability (AID 651633; calls by dose curve; also: nearly all actives have a fitted effect of over 30% in size; also: potency is read from the fitted curve at half-maximal effect). As to conditions: p53RE-bla HCT-116 viability, ATP luminescence, 16 h; series mostly up to 83.3 µM. Put shortly: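 p53RE-bla cells, seeded at 4,000 per well and rested 5 h at 37 C/5% CO2, received compounds in DMSO for 16 h at 37 C. CellTiter-Glo was then added, and luminescence was read after 30 min at room temperature to gauge cytotoxicity.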

The target in assay [18] is Glucocorticoid receptor (Homo sapiens) (UniProt P04150). Description: qHTS assay to identify small molecule antagonists of the glucocorticoid receptor (GR) signaling pathway (AID 720692; active = well fitted inhibition curve with a large enough effect in the signal ratio in the repeat runs, not every such curve was filed as active; the % refers to the signal ratio; also: potency is read from the fitted curve at half-maximal effect). As to conditions: GR-bla HeLa, beta-lactamase FRET ratio, dexamethasone-stimulated, 18 h; series mostly up to 58.5 µM. In outline:
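Dexamethasone (5 nM final) stimulated a stably integrated GRE-beta-lactamase reporter in HeLa cells during 18 h co-incubation with compounds; signal was quantified as fluorescence intensity of B/G FRET substrate after 2 h.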

Assay [19] is described as follows: qHTS assay to test for compound auto fluorescence at 460 nm (blue) in HEK293 cells (AID 720678). The settings on record: blue autofluorescence 405/460 nm; series mostly up to 91.3 µM. In outline:
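Cells were seeded and left to adhere for 4-5 hr at 37C. Compounds were then pin-transferred. After an overnight incubation at 37C under 5% CO2, intrinsic fluorescence at 405/460 nm was measured and referenced to triamterene.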

For the compound `Cc1c(F)c(F)c(COC(=O)C2C(/C=C(\Cl)C(F)(F)F)C2(C)C)c(F)c1F` (configuration not stated), the Potency result in [1], in [2] and in [3] was “inactive” in each case. For the same compound, the Potency in assay [4] was 30.6 µM (active). The call in [5], in assay [6], in [7], in assay [8], in [9] and in assay [10] was inactive. Further, the result in assay [11], in assay [12], in assay [13], in [14], in [15] and in assay [16] was inactive.
Regarding `COC(=O)C(Br)CBr` (configuration not stated), the Potency entry in assay [17], in [2], in assay [3] and in assay [18] was “inactive” each time. The result in [5], in assay [6], in [7], in assay [8], in assay [9] and in [10] was inactive. Besides, the call in assay [11], in assay [12], in [13], in assay [14] and in [15] was inactive.
Turning to `O=C1C(=O)c2cccc3cccc1c23`, the Potency result in assay [17] was “inactive”. For the same compound, the Potency in assay [2] and in [4] was 54.4 µM (active) throughout. Besides, the compound was called inactive in assay [5], in assay [6], in assay [19], in assay [7], in assay [8] and in assay [9]. Further, the outcome in assay [10], in assay [11], in assay [12], in assay [13], in assay [14] and in [15] was inactive.
Turning to `CCCCC(O)(Cn1cncn1)c1ccc(Cl)cc1Cl` (configuration not stated), in assay [1], the Potency entry is “inactive”. Moreover, the Potency in assay [4] is 54.4 µM (active). Further, the result in assay [5], in [6], in [7], in assay [8], in assay [9] and in assay [10] was inactive. The call in assay [11], in assay [12], in assay [13], in assay [14], in [15] and in [16] was inactive.
As to `O=C1CN=C(c2ccccc2)c2cc(Cl)ccc2N1CC1CC1`, the Potency result in [1], in [2] and in [3] was “inactive” in each case. Further, the outcome in assay [5], in [6], in assay [7], in assay [8], in [9] and in assay [10] was inactive. The result in [11], in assay [12], in assay [13], in [14], in assay [15] and in assay [16] was inactive. For the same compound, the Potency in assay [18] is 45.8 µM (active).
Take `CCOP(=S)(OCC)SCn1nnc2ccccc2c1=O`: the Potency result in assay [1] was “inactive”. Further, the Potency in assay [17] and in assay [3] was 27.3 µM (active) in each case. For the same compound, the compound was classed as inactive in assay [5], in assay [6], in assay [7], in assay [8], in assay [9] and in assay [10]. Also, the result in assay [11], in [12], in assay [13], in assay [14], in [15] and in [16] was inactive.
Take `[CH3][Sn]([CH3])([Cl])[Cl]`: the Potency entry in assay [1], in [2] and in assay [3] was “inactive” in each case. In addition, the call in assay [5], in assay [6], in assay [19], in assay [7], in assay [8] and in assay [9] was inactive. Moreover, the outcome in assay [10], in assay [11], in [12], in assay [13], in assay [14] and in [15] was inactive.
Regarding `C=CC(=O)OCC(C)O` (configuration not stated), the Potency result in assay [1], in [2], in [3] and in assay [4] was “inactive” throughout. In addition, the call in [5], in assay [6], in assay [19], in assay [7], in assay [8] and in assay [9] was inactive. The result in assay [10], in assay [11], in assay [12], in assay [13], in assay [14] and in assay [15] was inactive.
Take `Clc1cccc(SC2CCNCC2)n1`: the Potency entry in [1], in assay [2] and in [3] was “inactive” each time. Moreover, the call in assay [5], in [6], in [7], in [8], in assay [9] and in [10] was inactive. Also, the outcome in [11], in assay [12], in assay [13], in assay [14] and in assay [15] was inactive.
As to `O=[N+]([O-])C(Br)(CO)CO`, the Potency result in assay [1], in assay [2], in [3] and in assay [4] was “inactive” in each case. Besides, the outcome in assay [5], in [6], in assay [19], in [7], in assay [8] and in assay [9] was inactive. Besides, the compound was classed as inactive in assay [10], in assay [11], in [12], in [13], in [14] and in assay [15].
Consider `O=C(O)C1(c2ccc3c(c2)OC[C@H](Cc2ccc(-c4ccccc4)cc2)[C@H]3O)CCCC1`, for which the Potency entry in assay [1], in [2] and in assay [3] was “inactive” in each case. Besides, the compound was called inactive in assay [5], in assay [6], in assay [19], in assay [7], in assay [8] and in assay [9]. Also, the result in assay [10], in assay [11], in assay [12], in assay [13], in [14] and in [15] was inactive.
